In publication PMC11006913 one finds binding signal data, which are given here for five sequences.

Residue numbers refer to the chain shown, from its start.

Assay in all cases: PBM; 200 nM protein, PBS
What all share (conditions): dsDNA, one strand shown

The target of test [1] is T1, SIX6 (Homo sapiens, UniProt O95475 114-200, L167I).
T1 sequence: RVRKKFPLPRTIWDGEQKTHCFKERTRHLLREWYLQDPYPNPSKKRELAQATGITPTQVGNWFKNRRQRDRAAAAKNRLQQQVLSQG

The target in test [2] is T2, SIX6 (Homo sapiens, UniProt O95475 114-200, L143V).
T2 sequence: T1 sequence with L30V, I54L

The target of test [3] is T3, SIX6 (Homo sapiens, UniProt O95475 114-200, H141N).
T3 sequence: T1 sequence with H28N, I54L

Test [4] deals with T4, SIX6 (Homo sapiens, UniProt O95475 114-200, T165P).
T4 sequence: T1 sequence with T52P, I54L

Test [5] concerns the target T5, SIX6 (Homo sapiens, UniProt O95475 114-200, L167M).
T5 sequence: T1 sequence with I54M

For test [6], the target named is T6, SIX6 (Homo sapiens, UniProt O95475 114-200, L143M).
T6 sequence: T1 sequence with L30M, I54L

Test [7] deals with T7, SIX6 (Homo sapiens, UniProt O95475 114-200, L143I).
T7 sequence: T1 sequence with L30I, I54L

The target of test [8] is T8, SIX6 (Homo sapiens, UniProt O95475 114-200, T165G).
T8 sequence: T1 sequence with T52G, I54L

The target in test [9] is T9, SIX6 (Homo sapiens, UniProt O95475 114-200, T139Q).
T9 sequence: T1 sequence with T26Q, I54L

In test [10] the target is T10, SIX6 (Homo sapiens, UniProt O95475 114-200, T165A).
T10 sequence: T1 sequence with T52A, I54L

For test [11], the target named is T11, SIX6 (Homo sapiens, UniProt O95475 114-200, L167V).
T11 sequence: T1 sequence with I54V

Test [12] has as its target T12, SIX6 (Homo sapiens, UniProt O95475 114-200).
T12 sequence: T1 sequence with I54L

For test [13], the target named is T13, SIX6 (Homo sapiens, UniProt O95475 114-200, T165I).
T13 sequence: T1 sequence with T52I, I54L

Test [14] has as its target HOXA2 (Homo sapiens, UniProt O43364 129-215, R185T).
Test [15] concerns the target HOXA2 (Homo sapiens, UniProt O43364 129-215, R185K).
Test [16] addresses HOXA2 (Homo sapiens, UniProt O43364 129-215, Y150S).
Test [17] concerns the target HOXA2 (Homo sapiens, UniProt O43364 129-215).

HOXA2 (Homo sapiens, UniProt O43364 129-215, R185K), sequence (O43364 129-215 R185K): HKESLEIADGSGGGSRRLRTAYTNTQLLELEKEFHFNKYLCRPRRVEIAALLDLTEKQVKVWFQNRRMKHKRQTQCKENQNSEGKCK
HOXA2 (Homo sapiens, UniProt O43364 129-215, R185T), sequence (O43364 129-215 R185T): as the sequence (O43364 129-215 R185K) above, with K57T counted along it
HOXA2 (Homo sapiens, UniProt O43364 129-215), sequence (O43364 129-215): as the sequence (O43364 129-215 R185K) above, with K57R counted along it
HOXA2 (Homo sapiens, UniProt O43364 129-215, Y150S), sequence (O43364 129-215 Y150S): as the sequence (O43364 129-215 R185K) above, with Y22S, K57R counted along it

As to GGCGGACC, the binding signal with SIX6 [1] was 8.97 upbm affinity estimate (log intensity, higher = more binding, comparable within an allelic series); in the test with SIX6 [2], 8.88 upbm affinity estimate (log intensity, higher = more binding, comparable within an allelic series); in the test with SIX6 [3] it was 9.01 upbm affinity estimate (log intensity, higher = more binding, comparable within an allelic series); with SIX6 [4], 8.96 upbm affinity estimate (log intensity, higher = more binding, comparable within an allelic series); with SIX6 [5] it was 8.9 upbm affinity estimate (log intensity, higher = more binding, comparable within an allelic series); with SIX6 [6] it was 8.83 upbm affinity estimate (log intensity, higher = more binding, comparable within an allelic series). Also, the binding signal with SIX6 [7] is 8.88 upbm affinity estimate (log intensity, higher = more binding, comparable within an allelic series); with SIX6 [8], 8.99 upbm affinity estimate (log intensity, higher = more binding, comparable within an allelic series); with SIX6 [9], 8.91 upbm affinity estimate (log intensity, higher = more binding, comparable within an allelic series); with SIX6 [10], 8.99 upbm affinity estimate (log intensity, higher = more binding, comparable within an allelic series); with SIX6 [11], 8.82 upbm affinity estimate (log intensity, higher = more binding, comparable within an allelic series); with SIX6 [12], 8.92 upbm affinity estimate (log intensity, higher = more binding, comparable within an allelic series). Also, in the test with SIX6 [13], the binding signal was 8.89 upbm affinity estimate (log intensity, higher = more binding, comparable within an allelic series).
Regarding CAGGCCCG, the binding signal is 8.93 upbm affinity estimate (log intensity, higher = more binding, comparable within an allelic series) with SIX6 [1]; 8.77 upbm affinity estimate (log intensity, higher = more binding, comparable within an allelic series) in the test with SIX6 [2]; 8.88 upbm affinity estimate (log intensity, higher = more binding, comparable within an allelic series) with SIX6 [3]; 8.76 upbm affinity estimate (log intensity, higher = more binding, comparable within an allelic series) in the test with SIX6 [4]; 8.82 upbm affinity estimate (log intensity, higher = more binding, comparable within an allelic series) with SIX6 [5]; 8.79 upbm affinity estimate (log intensity, higher = more binding, comparable within an allelic series) with SIX6 [6]. Besides, the binding signal in the test with SIX6 [7] is 8.85 upbm affinity estimate (log intensity, higher = more binding, comparable within an allelic series); with SIX6 [8] it was 8.97 upbm affinity estimate (log intensity, higher = more binding, comparable within an allelic series); with SIX6 [9], 9.09 upbm affinity estimate (log intensity, higher = more binding, comparable within an allelic series); in the test with SIX6 [10], 8.92 upbm affinity estimate (log intensity, higher = more binding, comparable within an allelic series); in the test with SIX6 [11] it was 8.87 upbm affinity estimate (log intensity, higher = more binding, comparable within an allelic series); in the test with SIX6 [12] it was 8.81 upbm affinity estimate (log intensity, higher = more binding, comparable within an allelic series). The binding signal in the test with SIX6 [13] is 8.93 upbm affinity estimate (log intensity, higher = more binding, comparable within an allelic series).
On to CCCCGGGG, for which the binding signal with SIX6 [1] was 9.12 upbm affinity estimate (log intensity, higher = more binding, comparable within an allelic series); with SIX6 [2], 8.92 upbm affinity estimate (log intensity, higher = more binding, comparable within an allelic series); with SIX6 [3], 9.16 upbm affinity estimate (log intensity, higher = more binding, comparable within an allelic series); with SIX6 [4] it was 8.88 upbm affinity estimate (log intensity, higher = more binding, comparable within an allelic series); with SIX6 [5], 9.05 upbm affinity estimate (log intensity, higher = more binding, comparable within an allelic series); with SIX6 [6], 9.06 upbm affinity estimate (log intensity, higher = more binding, comparable within an allelic series). In addition, the binding signal with SIX6 [7] was 8.94 upbm affinity estimate (log intensity, higher = more binding, comparable within an allelic series); in the test with SIX6 [8] it was 9.11 upbm affinity estimate (log intensity, higher = more binding, comparable within an allelic series); in the test with HOXA2 [14], 6.97 upbm affinity estimate (log intensity, higher = more binding, comparable within an allelic series); in the test with SIX6 [9], 9.14 upbm affinity estimate (log intensity, higher = more binding, comparable within an allelic series); with SIX6 [10], 9.14 upbm affinity estimate (log intensity, higher = more binding, comparable within an allelic series); with HOXA2 [15], 10.1 upbm affinity estimate (log intensity, higher = more binding, comparable within an allelic series). Moreover, the binding signal is 9.05 upbm affinity estimate (log intensity, higher = more binding, comparable within an allelic series) in the test with SIX6 [11]; 9.11 upbm affinity estimate (log intensity, higher = more binding, comparable within an allelic series) in the test with SIX6 [12]; 9.08 upbm affinity estimate (log intensity, higher = more binding, comparable within an allelic series) with SIX6 [13]; 10.4 upbm affinity estimate (log intensity, higher = more binding, comparable within an allelic series) with HOXA2 [16]; 7.1 upbm affinity estimate (log intensity, higher = more binding, comparable within an allelic series) with HOXA2 [17].
For the sequence CCCTAGGG, the binding signal in the test with SIX6 [1] was 8.88 upbm affinity estimate (log intensity, higher = more binding, comparable within an allelic series); with SIX6 [2] it was 8.72 upbm affinity estimate (log intensity, higher = more binding, comparable within an allelic series); in the test with SIX6 [3] it was 8.93 upbm affinity estimate (log intensity, higher = more binding, comparable within an allelic series); in the test with SIX6 [4] it was 8.83 upbm affinity estimate (log intensity, higher = more binding, comparable within an allelic series); in the test with SIX6 [5], 8.9 upbm affinity estimate (log intensity, higher = more binding, comparable within an allelic series); with SIX6 [6] it was 8.91 upbm affinity estimate (log intensity, higher = more binding, comparable within an allelic series). Further, the binding signal was 8.92 upbm affinity estimate (log intensity, higher = more binding, comparable within an allelic series) in the test with SIX6 [7]; 8.95 upbm affinity estimate (log intensity, higher = more binding, comparable within an allelic series) in the test with SIX6 [8]; 7.32 upbm affinity estimate (log intensity, higher = more binding, comparable within an allelic series) with HOXA2 [14]; 9.15 upbm affinity estimate (log intensity, higher = more binding, comparable within an allelic series) in the test with SIX6 [9]; 8.86 upbm affinity estimate (log intensity, higher = more binding, comparable within an allelic series) with SIX6 [10]; 10.4 upbm affinity estimate (log intensity, higher = more binding, comparable within an allelic series) with HOXA2 [15]. For the same sequence, the binding signal was 9.08 upbm affinity estimate (log intensity, higher = more binding, comparable within an allelic series) with SIX6 [11]; 8.85 upbm affinity estimate (log intensity, higher = more binding, comparable within an allelic series) with SIX6 [12]; 8.92 upbm affinity estimate (log intensity, higher = more binding, comparable within an allelic series) in the test with SIX6 [13]; 10.3 upbm affinity estimate (log intensity, higher = more binding, comparable within an allelic series) with HOXA2 [16]; 7.33 upbm affinity estimate (log intensity, higher = more binding, comparable within an allelic series) with HOXA2 [17].
For the sequence CGGGCCCC, the binding signal with SIX6 [1] is 8.63 upbm affinity estimate (log intensity, higher = more binding, comparable within an allelic series); with SIX6 [2], 8.6 upbm affinity estimate (log intensity, higher = more binding, comparable within an allelic series); with SIX6 [3], 8.71 upbm affinity estimate (log intensity, higher = more binding, comparable within an allelic series); in the test with SIX6 [4], 8.8 upbm affinity estimate (log intensity, higher = more binding, comparable within an allelic series); with SIX6 [5] it was 8.68 upbm affinity estimate (log intensity, higher = more binding, comparable within an allelic series); with SIX6 [6] it was 8.6 upbm affinity estimate (log intensity, higher = more binding, comparable within an allelic series). The binding signal is 8.75 upbm affinity estimate (log intensity, higher = more binding, comparable within an allelic series) with SIX6 [7]; 8.71 upbm affinity estimate (log intensity, higher = more binding, comparable within an allelic series) in the test with SIX6 [8]; 8.68 upbm affinity estimate (log intensity, higher = more binding, comparable within an allelic series) in the test with SIX6 [9]; 8.73 upbm affinity estimate (log intensity, higher = more binding, comparable within an allelic series) in the test with SIX6 [10]; 8.59 upbm affinity estimate (log intensity, higher = more binding, comparable within an allelic series) in the test with SIX6 [11]; 8.64 upbm affinity estimate (log intensity, higher = more binding, comparable within an allelic series) with SIX6 [12]. Moreover, in the test with SIX6 [13], the binding signal is 8.66 upbm affinity estimate (log intensity, higher = more binding, comparable within an allelic series).
